Measurements: PubChem BioAssay (EPA / NIEHS)
Activity calls are given as the source filed them. The calls were made as follows: active = hit-call score of the fitted dose curve at least 0.9, where 1 is the maximum; inactive = score below 0.9.

Test: CEETOX_H295R_PROG: CeeTox H295R High-throughput Steroidogenesis Assay for Progesterone (PROG) (AID 2283442);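 as to AC50: human H295R adrenal cells primed with 10 µM forskolin before dosing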
Settings: actives raise or lower the signal
Description: CEETOX_H295R is a cell-based, multiplexed-readout assay that uses H295R, a human adrenal gland cell line, with measurements taken at 48 hours after chemical dosing in a 96-well plate.CEETOX_H295R_PROG is one of 23 assay component(s) measured or calculated from the CEETOX_H295R assay. It is designed to make measurements of hormone induction, a form of inducible reporter, as detected with absorbance signals by HPLC-MS-MS technology.Data from the assay component CEETOX_H295R_PROG was analyzed into 1 assay endpoint. This assay endpoint, CEETOX_H295R_PROG, was analyzed with bidirectional fitting relative to DMSO as the negative control and baseline of activity. Using a type of inducible reporter, gain or loss-of-signal activity using HPLC-MS-MS was used to understand synthesis of Progesterone in H295R cell line at 48hr of chemical exposure. To generalize the intended target to other relatable targets, this assay endpoint is annotated to the steroid hormone intended target family, where the subfamily is progestagens.
Cell culture and media preparation procedures were conducted in accordance with OECD Test No. 456 guidelines, with minor modifications. H295R cells (ATCC CRL-2128) were expanded for 5 passages and frozen in batches in liquid nitrogen. Prior to the steroidogenesis assay, H295R cells were thawed and passed at least 4 times. The maximum passage was 10. Cells were maintained in a 1:1 mixture of DMEM/F12 supplemented with 5ml/L ITS+ Premix (BD Bioscience) and 12.5 ml/L Nu-Serum (BD Bioscience). After seeding cells into 96-well plates at 50-60% confluency, cells were allowed to adhere overnight. Prior to chemical testing, culture medium was replaced with 175 uL medium containing 10 uM forskolin to stimulate steroidogenesis for 48 hours. Following prestimulation, forskolin medium was replaced with medium containing test chemical solubilized in DMSO (ensuring a final concentration of 0.1% DMSO). Test chemicals were incubated for 48 hours, then the medium was removed and split into 2 vials containing approximately 75uL each, and stored at -80 C prior to hormone analysis. For steroid quantification, media samples were shipped to OpAns, LLC (Durham, NC) on dry ice, and samples were thawed to room temperature prior to liquid-liquid extraction. Steroid hormones were extracted from media samples using methyl tertbutyl ether (MTBE). An extra derivatization with dansyl chloride was included for estrogen (estrone and estradiol) detection only. Steroid hormones were separated by HPLC, eluted using a reverse phase C18 gradient with electrospray positive ionization, followed by quantification by tandem mass spectrometry (MS/MS). Data were acquired on a MassHunter Workstation Acquisition version B03.01 (Agilent Technologies, Inc.) and processed using MassHunter Quantitative Analysis for QQQ. Accuracy was determined for each hormone analyte from 3 standards to determine upper and lower limits of quantification (ULOQ and LLOQ, respectively) using a 7-point standard curve. Precision and accuracy of the extraction and quantification methods were calculated as the percent relative standard deviation (%RSD) of the spiked standards and percent spiked standard recovered, respectively. The goal was to achieve 100% accuracy (i.e., recover all spiked-in standard at quantification with minimal loss during run time) and good precision (i.e., have %RSD <15% to ensure reproducibility). Test medium was removed following chemical exposure, and cell viability was evaluated in the same wells by MTT. MTT procedures were as follows: after removal of test medium, 500 uL of 0.5 mg/ml of 3-[4,5-dimethylthiazol-2-y]2,5-diphenyltetrazoliumbromide solution was added to the cells. Following a 4-hour incubation at 37 C and 5% CO2 to allow formazan-crystal formation, the MTT solution was removed and blue formazan salt crystals were solubilized using 500uL anhydrous isopropanol with shaking for 20 minutes. Absorbance was read at 570 and 650nm using a Packard Fusion microplate reader. […]

| SMILES | outcome | AC50 |
| --- | --- | --- |
| CC(C)Nc1nc(Cl)nc(NC(C)C)n1 | inactive | – |
| CCCC(=NOCC)C1=C(O)CC(CC(C)SCC)CC1=O (centres undefined) | inactive | – |
| N#CN=C1SCCN1Cc1ccc(Cl)nc1 | inactive | – |
| CCSC(=O)N1CCCCCC1 | inactive | – |
| CC(C)Oc1cccc(NC(=O)c2ccccc2C(F)(F)F)c1 | – | 8.93 µM (active) |
| Cc1nc(N(C)C)nc(OC(=O)N(C)C)c1C | inactive | – |
| CCCN(CC)CC1COC2(CCC(C(C)(C)C)CC2)O1 (centres undefined) | – | 0.38 µM (active) |
| COCc1cnc(C2=NC(C)(C(C)C)C(=O)N2)c(C(=O)O)c1 (centres undefined) | inactive | – |
| CC1(C)CON(Cc2ccccc2Cl)C1=O | inactive | – |
| CC1(C)CCC(=Cc2ccc(Cl)cc2)C1(O)Cn1cncn1 (centres undefined) | – | 0.716 µM (active) |
| Clc1nc(Cl)nc(Nc2ccccc2Cl)n1 | inactive | – |
| COC(=O)NC(=S)Nc1ccccc1NC(=S)NC(=O)OC | inactive | – |
| CCCCC(C#N)(Cn1cncn1)c1ccc(Cl)cc1 (centres undefined) | inactive | – |
| CC(C)(C)C(=O)C(Oc1ccc(Cl)cc1)n1cncn1 (centres undefined) | – | 3.12 µM (active) |
| COP(=S)(OC)SCn1nnc2ccccc2c1=O | inactive | – |
| CCOc1nc(C(Cl)(Cl)Cl)ns1 | inactive | – |
| Nc1cnn(-c2ccccc2)c(=O)c1Cl | inactive | – |

| SMILES | outcome | AC50 |
| --- | --- | --- |
| CNC(=O)Oc1cccc2ccccc12 | inactive | – |
| Cc1c(COC(=O)[C@@H]2[C@H](/C=C(\Cl)C(F)(F)F)C2(C)C)cccc1-c1ccccc1 | inactive | – |
| N#Cc1c(Cl)cccc1Cl | inactive | – |
| O=C1C2CC=CCC2C(=O)N1SC(Cl)(Cl)Cl (centres undefined) | inactive | – |
| CCC(C)n1c(=O)[nH]c(C)c(Br)c1=O (centres undefined) | inactive | – |
| CCNP(=S)(OC)O/C(C)=C/C(=O)OC(C)C (centres undefined) | – | 50 µM (active) |
| CC(C)NC(=O)N1CC(=O)N(c2cc(Cl)cc(Cl)c2)C1=O | – | 16.9 µM (active) |
| COCC(=O)N(c1c(C)cccc1C)C(C)C(=O)OC (centres undefined) | inactive | – |
| CCN(CC)c1nc(C)cc(OP(=S)(OC)OC)n1 | – | 45.8 µM (active) |
| CCOP(=S)(OCC)Oc1nc(Cl)n(C(C)C)n1 | – | 61.8 µM (active) |
| CC1(C)C(C=C(Cl)Cl)C1C(=O)OC(C#N)c1cccc(Oc2ccccc2)c1 (centres undefined) | inactive | – |
| COc1cc(Cl)c(OC)cc1Cl | inactive | – |
| CCN(CC)C(=O)C(C)Oc1cccc2ccccc12 (centres undefined) | inactive | – |
| COP(=S)(OC)Oc1ccc([N+](=O)[O-])c(C)c1 | – | 2.59 µM (active) |
| O=C(Nc1ccccc1-c1ccc(Cl)cc1)c1cccnc1Cl | – | 13.1 µM (active) |
| CN/C(=N\[N+](=O)[O-])NCc1cnc(Cl)s1 | inactive | – |
| CCOC(=O)C(C)OC(=O)c1cc(Oc2ccc(C(F)(F)F)cc2Cl)ccc1[N+](=O)[O-] (centres undefined) | inactive | – |
